Assay [1] can be described thus: blockers of polyQ-driven CASP3 activation – cell-based (AID 1583). Particulars: polyglutamine-induced caspase-3 activation, cell assay; stronger effect = higher value;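 tested at 10 µM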.
Assay [2] is described as follows: yeast 75Q aggregation reduction – 75Q-TubU reporter (AID 1593). Particulars: Yeast 75Q polyglutamine aggregation reporter.
A short description of assay [3]: restoration of touch response, mutant HTT neurons – whole organism, C. elegans mechanosensory neurons, N-terminal huntingtin (AID 1599). Particulars: C. elegans polyQ-huntingtin mechanosensory neurons, stronger effect = higher value.
Assay [4] in a line: blockers of cytochrome c efflux from mitochondria – biochemical, purified mitochondria (AID 1603).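 Further: mouse liver mitochondria challenged with calcium chloride; signal normalized to the plate average as 100%.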 Particulars: stronger effect = lower value.
Assay [5] is described as follows: polyglutamine aggregate formation blockers (AID 1604). The settings on record: polyglutamine-induced protein aggregation inhibition assay; stronger effect = higher value; tested at 2.5 µM.
Assay [6] is described as follows: glutamate transport activators, MN-1 cells, MN-1 cell line (AID 1612).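 Further: tested at 1 µM final; 0% = mean of DMSO vehicle wells on each plate; positive means more glutamate uptake than control and negative means less.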 Particulars: MN-1 motor neuron cells, stronger effect = higher value.
A short description of assay [7]: 75Q-TubH aggregate inhibition, S. cerevisiae, yeast (AID 1616). Particulars: S. cerevisiae 75Q-TubH polyglutamine aggregation suppression; stronger effect = higher value.
Assay [8] in a line: signal quenchers or enhancers, Cy5 substrate/SSB – biochemical, NIH Clinical Collection, E. coli SSB, artefact control for HCV NS3 helicase inhibitor project (AID 743268). Particulars: Cy5-oligo bound E. coli SSB, fluorescence interference.
Assay [9] has as its system Hepatitis C virus NS3 helicase. Nature of the assay: blockers of NS3h binding to DNA – biochemical, fluorescence polarization, NIH Clinical Collection, primary screen (AID 743270). The settings on record: NS3 helicase binding to Cy5-dT15 DNA, stronger effect = higher value, concentration not given here. (In general: Fluorescence polarisation rises when a labelled molecule tumbles more slowly, as on binding a larger partner.)

The target in assay [10] is Single-stranded DNA-binding protein (Escherichia coli (strain K12)) (UniProt P0AGE0). Nature of the assay: SSB-ssDNA binding inhibitors – biochemical, fluorescence polarization, NIH Clinical Collection, counter-screen for HCV NS3 helicase inhibitor project (AID 743271; in the data active means inhibition above about 28%). The settings on record: E. coli SSB-DNA binding, stronger effect = higher value, concentration not given here.
A short description of assay [11]: compounds distorting NS3 helicase fluorescence signal – biochemical, NIH Clinical Collection, artefact control for HCV NS3 helicase inhibitor project (AID 743272).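 Further: HCV NS3 helicase with a Cy5 labelled single stranded DNA probe.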 The settings on record: fluorescence interference counterscreen, HCV NS3 helicase assay; stronger effect = lower value. A general note: A counterscreen serves to expose hits that act by an unwanted route or on another target.

Assay [12] can be described thus: modulation of C. elegans fzo-1 (AID 1259413).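 Further: fzo-1 mutant C. elegans worms in liquid wells.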 Particulars: C. elegans fzo-1 modulator screen, mean read-out; stronger effect = higher value.
In assay [13] the target is Mitogen-activated protein kinase 7 (Homo sapiens) (UniProt Q13164). The experiment in a line: Gal4-ERK5 driven luciferase induction – cell-based, HTS, primary screen (AID 1508626;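 active means luciferase signal above three times the same-plate solvent-only control wells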;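 further: luciferase driven by Gal4-ERK5 fusion binding five Gal4 sites before minimal TATA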). Particulars: HeLa Gal4-ERK5 transactivation, 18 h, at 5 µM, stronger effect = higher value.
Sequence of Mitogen-activated protein kinase 7 (Homo sapiens) (Q13164 whole entry, looked up, the tested form may be a part): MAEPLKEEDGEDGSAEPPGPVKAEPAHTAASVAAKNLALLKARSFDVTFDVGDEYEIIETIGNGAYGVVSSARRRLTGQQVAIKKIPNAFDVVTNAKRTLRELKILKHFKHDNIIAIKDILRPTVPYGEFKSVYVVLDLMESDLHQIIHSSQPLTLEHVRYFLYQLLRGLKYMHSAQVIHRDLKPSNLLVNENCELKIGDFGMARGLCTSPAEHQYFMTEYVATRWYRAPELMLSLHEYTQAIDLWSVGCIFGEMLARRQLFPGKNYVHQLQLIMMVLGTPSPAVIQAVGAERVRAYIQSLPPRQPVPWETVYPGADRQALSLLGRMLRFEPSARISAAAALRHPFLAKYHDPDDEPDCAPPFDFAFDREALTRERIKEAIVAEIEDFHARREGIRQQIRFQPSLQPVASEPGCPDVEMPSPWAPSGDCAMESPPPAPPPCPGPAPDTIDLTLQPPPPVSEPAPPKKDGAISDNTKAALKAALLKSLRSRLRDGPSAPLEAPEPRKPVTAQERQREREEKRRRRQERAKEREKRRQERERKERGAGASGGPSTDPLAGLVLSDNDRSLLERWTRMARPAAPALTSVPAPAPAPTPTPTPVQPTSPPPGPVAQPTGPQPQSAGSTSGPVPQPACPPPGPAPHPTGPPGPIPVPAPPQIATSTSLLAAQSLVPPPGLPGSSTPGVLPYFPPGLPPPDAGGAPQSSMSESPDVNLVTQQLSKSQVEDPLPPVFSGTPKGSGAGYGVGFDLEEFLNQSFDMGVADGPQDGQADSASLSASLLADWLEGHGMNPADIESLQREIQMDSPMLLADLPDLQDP
The nature of assay [14]: galactose survival enhancers in mitochondrial complex I cybrids – cell-based, galactose medium, ATP luminescence, primary screen (AID 1645843;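 active means z-score of at least 1.8 in each of two replicates, scored against plate mean and spread of sample wells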;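 further: positive z means more ATP and so rescue of galactose-driven cybrid death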). The settings on record: complex I mutant cybrid cells, 72 h, stronger effect = higher value.
For another assay, the system named is R275C/beta1. Nature of the assay: BK channel mutant inhibitors and activators – cell-based, U2OS BacMam, thallium flux, beta subunits, selectivity assay, profiling panel (AID 1259406;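 active means thallium flux through the channel raised or lowered by more than 3 SD from vehicle-only wells, actives on both sides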;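 further: initial slope of Thallos dye fluorescence rise after thallium is added; log ratio against the mean of 0.3% DMSO vehicle wells on the same plate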). Particulars: U2OS BacMam BK variants, at 30 µM.
The test system of another assay is R275C/beta2Delta. The assay is described as above. Particulars: U2OS BacMam BK variants, at 30 µM.
The test system of the next assay is R275C/beta4. The description is as above. The settings on record: U2OS BacMam BK variants, at 30 µM.
The test system of a further assay is R275C/Slo1WT/beta2. Described as above. Particulars: U2OS BacMam BK variants, at 30 µM.
Assay [15] can be described thus: compounds altering viability of human ES cells (AID 493140).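 Further: cells exposed to compounds for four days before counting.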 Particulars: human embryonic stem cell survival screen; stronger effect = higher value.

Structures are written as SMILES. Values joined by “and” are separate entries in the source; they are usually repeats but may differ in a detail not shown here. Equal entries are not always repeated. For part of these data: Results with a measured potency or affinity are listed apart. Active and inactive are the calls of the source. Unless noted, how the calls were made is not given here.

The inhibition is the change of the read-out against control, counted positive when it falls. Consider `O=C1NC(=O)C(c2ccccc2)(c2ccccc2)N1`, for which the inhibition was 5.01% in assay [1], -2.27% (inactive) in [9] and -2% (inactive) in [10]. The score in assay [2] worked out at 1.42. Moreover, the rescue above control in [3] amounted to 6.5. Besides, the cytochrome c release ratio in [4] turned out to be 0.9. Moreover, the inhibition of aggregation in [5] amounted to 62.8%. In addition, the glutamate uptake change in assay [6] was -8.41%. For the same compound, the aggregation suppression score in [7] came out at 1.74. Also, the fluorescence ratio is 1.01 (inactive) in [8] and 1 (inactive) in assay [11]. The mean signal in [12] is 250 (inactive). For the same compound, the luciferase signal in assay [13] was 68 AU (inactive). For the same compound, the z-score in assay [14] was 0.08 (inactive) and 1.09 (inactive) and 0.395 (inactive). For the same compound, the log fold change Tl+ flux was -0.0211 (inactive) in the assay on R275C/beta1, 0.0126 (inactive) with R275C/beta2Delta, -0.0221 (inactive) with R275C/beta4 and 0.0271 (inactive) in the assay on R275C/Slo1WT/beta2.

With `Nc1nc(N)c2nc(-c3ccccc3)c(N)nc2n1`, the inhibition is 13.8% in assay [1], 7.73% (inactive) in assay [9] and 7.91% (inactive) in [10]. Also, the score in [2] came to 1.58. The compound further had a rescue above control in assay [3] of 4.34. The cytochrome c release ratio in assay [4] was found to be 0.47. The compound further yielded an inhibition of aggregation in assay [5] of 52.6%. In assay [6], the glutamate uptake change was 10.7%. For the same compound, in assay [7], the aggregation suppression score was determined as 1.34. Besides, in [15], the survival is 18.2 (inactive). For the same compound, the fluorescence ratio in assay [8] was 1.01 (inactive); in [11] it was 0.9 (inactive). For the same compound, the mean signal in [12] is 245 (inactive). Moreover, the luciferase signal in assay [13] was 48 AU (inactive). Besides, in assay [14], the z-score is -0.725 (inactive) and 0.27 (inactive). The log fold change Tl+ flux in the assay on R275C/beta1 is -0.0258 (inactive); in the assay on R275C/beta2Delta it was -0.000652 (inactive); in the assay on R275C/beta4, -0.0731 (inactive); in the assay on R275C/Slo1WT/beta2, 0.0101 (inactive).

In the case of `NS(=O)(=O)c1cc2c(cc1C(F)(F)F)NC(Cc1ccccc1)NS2(=O)=O` (stereo not given), the inhibition in assay [1] was 23.3%; in assay [9], -0.45% (inactive); in assay [10] it was 1.05% (inactive). In [2], this compound registered a score of 1.25. For the same compound, in assay [3], the rescue above control was -3.69. In assay [4], the cytochrome c release ratio came out at 1.06. Besides, the inhibition of aggregation in [5] was found to be 66.2%. The glutamate uptake change in [6] came out at 10.7%. Moreover, the aggregation suppression score in assay [7] came out at 1.15. In addition, the survival in assay [15] is 3.67 (inactive). Also, the fluorescence ratio in assay [8] was 1.02 (inactive); in assay [11] it was 0.99 (inactive). Besides, the mean signal in assay [12] is 239 (inactive). Besides, in [13], the luciferase signal is 36 AU (inactive). For the same compound, the z-score in [14] is 1.88 (inactive). Besides, the log fold change Tl+ flux is 0.0248 (inactive) in the assay on R275C/beta1, 0.0558 (inactive) with R275C/beta2Delta, -0.00759 (inactive) with R275C/beta4 and -0.0386 (inactive) in the assay with R275C/Slo1WT/beta2.

Consider `CCCNC(C)C(=O)Nc1ccccc1C` (stereo not given), for which the inhibition in [1] was 1.52%; in assay [9] it was -4.09% (inactive); in assay [10], -0.48% (inactive). In [2], this compound had a score of 1.18. The compound further yielded a rescue above control in assay [3] of -3.71. Besides, in [4], the cytochrome c release ratio was 0.7. Further, the inhibition of aggregation in assay [5] was found to be 74.9%. Besides, the glutamate uptake change in [6] was 3.66%. Besides, in [7], the aggregation suppression score stood at 1.11. Besides, the survival in assay [15] was 13.5 (inactive). Besides, the figures for the fluorescence ratio in assay [8] and in [11] were 0.103 (active) and 0.97 (inactive), respectively. Also, the mean signal in assay [12] was 270 (inactive). The luciferase signal in [13] was 232 AU (inactive). In addition, the z-score in assay [14] is 0.075 (inactive) and 0.325 (inactive) and 0.175 (inactive). Further, the log fold change Tl+ flux with R275C/beta1 is -0.0631 (inactive); with R275C/beta2Delta, 0.0403 (inactive); in the assay with R275C/beta4, -0.00233 (inactive); with R275C/Slo1WT/beta2, 0.0338 (inactive).

These data come from PubChem BioAssay.
